This passage reports activation results from PubChem BioAssay AID504905 (The Scripps Research Institute Molecular Screening Center, 2011).

The other results are listed elsewhere or left out. The source made the active and inactive calls. Cut-off read from the data, not from the text of the source: active = activation above about 17%; inactive = the rest.

5-hydroxytryptamine receptor 5A (Homo sapiens), sequence (P47898 whole entry, looked up): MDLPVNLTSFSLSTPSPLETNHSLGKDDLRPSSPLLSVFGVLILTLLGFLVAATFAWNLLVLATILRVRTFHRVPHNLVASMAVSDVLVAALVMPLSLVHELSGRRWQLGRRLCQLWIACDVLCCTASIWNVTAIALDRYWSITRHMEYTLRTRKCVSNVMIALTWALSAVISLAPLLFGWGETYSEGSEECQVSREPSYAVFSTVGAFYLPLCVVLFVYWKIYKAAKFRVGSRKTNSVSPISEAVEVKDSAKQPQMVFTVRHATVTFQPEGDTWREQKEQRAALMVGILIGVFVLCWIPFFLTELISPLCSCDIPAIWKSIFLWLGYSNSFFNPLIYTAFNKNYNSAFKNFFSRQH

This experiment concerns the target 5-hydroxytryptamine receptor 5A (Homo sapiens) (UniProt P47898). Kind of experiment: HTR5A agonists in cells, counter-screen for OPRM1-OPRD1 heterodimer agonist project, cell-based, luminescence (AID 504905).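 Note: 0% = vehicle-treated cells and 100% = reference agonist response.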 The note with it: HTR5A agonist counterscreen, at 9.3 µM, hits give high values. For orientation: A counterscreen serves to expose hits that act by an unwanted route or on another target.
With `COc1ccccc1C(CNC(=O)c1ccc(C)c(S(=O)(=O)N2CCCCC2)c1)N(C)C` (stereo unspecified), the activation is 0.79% (inactive). For `N#C/C(=C(/O)COC(=O)COc1ccc(Cl)cc1)c1nc2ccccc2[nH]1` the value was 9.3% (inactive); for `COc1ccc(C2Nc3ccccc3C(=O)N2c2ccc(F)cc2)cc1Cn1nnc2ccccc21` (stereo unspecified), 2.9% (inactive). Take `Cc1cc(C)cc(C(=O)N(CCc2ccccc2)C2=CC3CCC(C2)N3C)c1` (stereo unspecified): the activation is -1.9% (inactive). As for `C=C(C)COc1ccc(-c2n[nH]c(C)c2-c2ccccc2)c(O)c1`, the activation is 5.34% (inactive). On to `COc1cc(C(=O)OC(C)C(=O)NCC2CCCCC2)cc(NC(=O)c2ccco2)c1OC` (stereo unspecified), for which the activation was -2.12% (inactive). For `O=C1N/C(=C/c2cccs2)C(=O)N1Cc1ccc(F)cc1` the value was 27.5% (active); for `CC(c1cccnc1)N(CCN(C)C)C(=O)Nc1ccc(Cl)c(Cl)c1` (stereo unspecified), -6.75% (inactive); for `CCc1ccc(C(CNc2nc(C(F)(F)F)nc3ccccc23)N(C)C)cc1` (stereo unspecified), -2.05% (inactive). For `CN(CC(=O)Nc1ccc(Cl)cc1)C(=O)c1ccc(COc2ccccc2)cc1`, the activation is 5.21% (inactive). With `COc1ccc(-n2nnnc2-c2nc3ccccc3s2)cc1`, the activation was 4.69% (inactive). Turning to `CCOC(=O)C1(CC2CCCCO2)CCN(Cc2nc(-c3cccs3)oc2C)CC1` (stereo unspecified), the activation was 3.31% (inactive). As to `Cc1ccc(O)c(NC(=S)NC(=O)COc2ccc(Br)cc2)c1`, the activation is 0.97% (inactive).

With `COc1ccc(C(CNCC(=O)Nc2ccccc2F)N(C)C)cc1` (stereo unspecified), the activation was 5.09% (inactive). As to `CN(C)C(CNC(=O)c1ccc(S(=O)(=O)NCc2ccco2)cc1)c1ccccc1` (stereo unspecified), the activation was 4.56% (inactive). For `CN1C(CC(=O)Nc2ccc(Br)cc2)c2ccccc2CC1(C)C` (stereo unspecified), the activation is 5.83% (inactive).

On to `CN(C)C(CNC(=O)Cc1ccc([N+](=O)[O-])cc1)c1ccccc1` (stereo unspecified), for which the activation is 1.22% (inactive). For `N#CC(C(=O)c1ccc(S(=O)(=O)N2CCCCCC2)cc1)c1nc2ccccc2[nH]1` (stereo unspecified) the value was 5.09% (inactive). For `O=C(NC1=CC(=O)c2ccccc2C1=O)c1ccccc1` the value was 3.59% (inactive); for `CCNS(=O)(=O)c1ccc(NC(=O)Nc2cccc(OC)c2)cc1`, 3.27% (inactive). For the compound `Cc1ccc(Nc2ccccc2N)cc1`, the activation was 0.79% (inactive).
